Results taken from PubChem BioAssay (Tox21).
Inconclusive results are not listed. Active and inactive are the calls of the source. Unless noted, calls follow the shape of the dose curve; as a rule, active = well fitted curve in the direction sought with a large enough effect in the repeat runs; inconclusive = weak or mixed curves; inactive = no such curve, though single readings can be large; an effect the other way counts as inactive or inconclusive.

Experiments:
[1] = qHTS assay to identify small molecule antagonists of the vitamin D receptor (VDR) signaling pathway - cell viability counter screen (AID 743225); also: % is scaled to controls: 0 for no effect and ±100 for the full control effect; nearly all actives have a fitted effect of over 50% in size
In short: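 Luminescent cell viability (CellTiter-Glo) in VDR-bla HEK 293T cells after 16 h compound exposure at 37C in the presence of 3 nM final 1-alpha,25-dihydroxy vitamin D3.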

[2] = qHTS assay to identify small molecule agonists of the NFkB signaling pathway (AID 1159509; active = well fitted curve in the direction sought with a large enough effect in the signal ratio in the repeat runs, not every such curve was filed as active; the % refers to the signal ratio; also: series mostly up to about 61 µM; % is scaled to controls: 0 for no effect and ±100 for the full control effect)
In short: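 ME-180 NFkB-bla, 2,000 cells/well, overnight plating; cpd pinned in DMSO, 5 h 37 C; B/G FRET substrate 1.5 h RT; ex 405, em 460/530 nm.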

[3] = qHTS assay to identify small molecule agonists of the NFkB signaling pathway - cell viability counter screen (AID 1159515; calls by dose curve; also: series mostly up to about 61 µM; % is scaled to controls: 0 for no effect and ±100 for the full control effect; nearly all actives have a fitted effect of over 55% in size)
In short: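 NFkB-bla ME-180 cells, 2,000/well, plated overnight at 37 C; compound added for 5 hr at 37 C. Viability read in the same wells as the bla reporter, by CellTiter-Glo luminescence after 30 min at room temperature.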

[4] = qHTS assay to identify small molecule agonists of the endoplasmic reticulum stress response signaling pathway (AID 1159516; active = well fitted activation curve with a large enough effect in the signal ratio in the repeat runs, not every such curve was filed as active; the % refers to the signal ratio; also: % is scaled to controls: 0 for no effect and ±100 for the full control effect)
In short: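 CellSensor ESRE-bla HeLa cells, 1,500 per well, plated overnight, then exposed to compounds for 5 hr at 37 C. Beta-lactamase reporter read with LiveBLAzer B/G FRET substrate after 2 hr at room temperature, 405 nm excitation, 460 and 530 nm emission.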

[5] = qHTS assay to identify small molecule agonists of the endoplasmic reticulum stress response signaling pathway - cell viability counter screen (AID 1159517; calls by dose curve;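 also: HeLa cells carrying an ER stress response element beta-lactamase reporter; series mostly up to about 61 µM; % is scaled to controls: 0 for no effect and ±100 for the full control effect; nearly all actives have a fitted effect of over 50% in size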)
In short: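 CellTiter-Glo was added to wells already read for beta-lactamase FRET, and luminescence was recorded 30 min later. Cells: ESRE-bla HeLa, 1,500 per well, compound exposure 5 hr at 37 C.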

[6] = target: Nuclear receptor ROR-gamma (Homo sapiens) (UniProt P51449); assay: qHTS assay to identify small molecule antagonists of the retinoid-related orphan receptor gamma (ROR-gamma) signaling pathway (AID 1159521;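 also: CHO cells with doxycycline inducible ROR-gamma driving an RORE luciferase reporter; top concentration of the series differs between compounds; % is scaled to controls: 0 for no effect and ±100 for the full control effect; nearly all actives have a fitted effect of over 50% in size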)
In short: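 CHO cells expressing RORγ under a TET-on promoter, luciferase under RORE control. Dox 1 uM final, 16 h; compounds added 2 h prior. Luminescence decrease measured.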

[7] = qHTS assay to identify small molecule agonists of the AP-1 signaling pathway - cell viability counter screen (AID 1159525; calls by dose curve; also: nearly all actives have a fitted effect of over 55% in size)
In short: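 ME-180 AP-1-bla, 2500 cells/well, Opti-MEM + 0.5% dialyzed FBS; overnight 37 °C; cpd 15-pt titration, 5 h 37 °C; CellTiter-Glo 30 min RT; luminescence read; normalised to TOAB and DMSO controls.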

[8] = qHTS assay to identify small molecule agonists of the AP-1 signaling pathway (AID 1159526; calls by dose curve; also: % is scaled to controls: 0 for no effect and ±100 for the full control effect)
[9] = qHTS assay to identify small molecule antagonists of the retinoid acid receptor (RAR) signaling pathway - cell viability counter screen (AID 1159551); also: % is scaled to controls: 0 for no effect and ±100 for the full control effect; nearly all actives have a fitted effect of over 35% in size
In short: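 C3RL4 RARE-luciferase cells, 1,000/well, incubated overnight, then dosed with compound plus 1 uM retinol (final). After 6 hr at 37 C, viability read by CellTiter-Glo ATP luminescence following 30 min at room temperature.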

[10] = qHTS assay to identify small molecule antagonists of the retinoic acid receptor (RAR) signaling pathway (AID 1159552; also: % is scaled to controls: 0 for no effect and ±100 for the full control effect; nearly all actives have a fitted effect of over 50% in size)
In short: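 Readout: luciferase luminescence, 30 min post-reagent at RT. Setup: C3RL4 RARE reporter cells, compounds plus retinol 1 uM final, 6 hr incubation at 37 C and 5% CO2.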

[11] = qHTS assay to identify small molecule agonists of the retinoic acid receptor (RAR) signaling pathway (AID 1159553); also: potency is read from the fitted curve at half-maximal effect
In short: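 C3RL4 RARE-luciferase cells were seeded at 1,000/well and grown overnight at 37 C, then exposed to compounds for 6 hr at 37 C, 5% CO2. Luciferase reagent was added and luminescence was read after 30 min at room temperature.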

[12] = qHTS assay to identify small molecule agonists of the vitamin D receptor (VDR) signaling pathway - cell viability counter screen (AID 743224)
In short: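 VDR-bla cells, 4 h after plating, exposed to compounds for 16 h at 37C; viability then read in the same wells as CellTiter-Glo luminescence after 30 min at room temperature, following the bla FRET read.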

[13] = qHTS assay to identify small molecule agonists of the RXR signaling pathway - cell viability counter screen (AID 1159529)
In short: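 Same-well viability check after the LiveBLAzer FRET read: CellTiter-Glo added, luminescence measured after 30 min at room temperature. Reporter HEK 293T cells had been treated with compounds for 16 hr following a 5 hr preincubation.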

[14] = qHTS assay to identify small molecule antagonists of the estrogen related receptor (ERR) signaling pathway (AID 1224819)
In short: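 ERR reporter cell line (NTP) plated at 2,000 cells/well, settled 6 h at 37C/5% CO2, then exposed to LOPAC compounds for 18 h at 37C. One-Glo luciferase luminescence read after 30 min at room temperature.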

[15] = qHTS assay to identify small molecule agonists of the estrogen related receptor (ERR) signaling pathway (AID 1224820); also: % is scaled to controls: 0 for no effect and ±100 for the full control effect
In short: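 Cells: ERR line from NTP, 2,000/well. Pre-incubation 6 h, 37 C/5% CO2. Compound (DMSO) pin transfer, 18 h 37 C. One-Glo, 30 min RT, luminescence.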

[16] = system: estrogen-related receptor alpha (ERRalpha) with PGC-1alpha coactivator, human; assay: qHTS assay to identify small molecule antagonists of the estrogen related receptor signaling pathway with the pleiotropic PPARgamma coactivator (PGC) (AID 1224821; calls by dose curve)
In short: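 Luminescent read-out (One-Glo, 30 min at room temperature) following 18 h treatment of PGC/ERR cells at 37 C with compounds delivered in DMSO. Cells had settled 6 h at 37 C/5% CO2 before dosing.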

CC(C)CC(C)(C)C
inactive: outcome [1] | outcome [2] | outcome [3] | outcome [4] | outcome [5] | Potency [6] | outcome [7] | Potency [8] | outcome [9] | outcome [10] | Potency [11]

COc1ccc(C(=O)c2ccc(C)cc2)c(O)c1
inactive: outcome [12] | outcome [1] | outcome [2] | outcome [3] | outcome [4] | outcome [5] | Potency [6] | outcome [7] | Potency [8] | Potency [13] | outcome [9]

c1ccc(-c2ccc(-c3ccccc3)cc2)cc1
active: Potency [11] 996 nM
inactive: outcome [12] | outcome [1] | outcome [2] | outcome [3] | outcome [4] | outcome [5] | activity change, negative = inhibition [6] 98.3% [at 19 µM] | viability change, negative = cytotoxic [7] 1.74% [at 15.8 µM] | activation [8] -13.1% [at 15.8 µM] | activity change, negative = cytotoxicity [9] 4.6% [at 19 µM] | activity, negative = inhibition [10] 100% [at 19 µM]

C=C(C)C(=O)OCCCCCCCCCCOC(=O)C(=C)C
inactive: outcome [12] | outcome [1] | outcome [2] | outcome [3] | outcome [4] | outcome [5] | Potency [6] | outcome [7] | Potency [8] | outcome [9] | outcome [10]

COC(=O)/C=C/C(C)=C\C=C\C(C)=C\C=C\C=C(C)\C=C\C=C(C)\C=C\C(=O)O
inactive: outcome [12] | outcome [1] | outcome [2] | outcome [3] | outcome [4] | outcome [5] | Potency [6] | outcome [7] | Potency [8] | Potency [13] | outcome [9] | outcome [10]

CC1=C(C)C(=O)C(CCCCC#CCCCC#CCO)=C(C)C1=O
active: Potency [14] 12.8 µM
inactive: outcome [12] | outcome [1] | outcome [2] | outcome [3] | outcome [4] | outcome [5] | outcome [7] | Potency [8] | outcome [9] | outcome [10] | outcome [15] | outcome [16]

C(/C=C/C=C/Nc1ccccc1)=Nc1ccccc1
inactive: outcome [12] | outcome [1] | outcome [2] | outcome [3] | outcome [4] | outcome [5] | Potency [6] | outcome [7] | Potency [8] | outcome [9] | outcome [10] | Potency [11]

O=C1OC(=O)C2CC=CCC12 (stereo not drawn)
inactive: outcome [12] | outcome [1] | outcome [2] | outcome [3] | outcome [4] | outcome [5] | Potency [6] | outcome [7] | Potency [8] | Potency [13] | outcome [9] | outcome [10]

C1=COCCC1
inactive: outcome [12] | outcome [1] | outcome [2] | outcome [3] | outcome [4] | outcome [5] | Potency [6] | outcome [7] | Potency [8] | Potency [13] | outcome [9] | outcome [10] | Potency [11]

COc1ccc(/C=C/c2cc(OC)cc(=O)o2)cc1
inactive: outcome [12] | outcome [1] | outcome [2] | outcome [3] | outcome [4] | outcome [5] | Potency [6] | outcome [7] | Potency [8] | outcome [9] | outcome [10]

C=Cc1ccc(C=C)cc1
inactive: outcome [12] | outcome [1] | outcome [2] | outcome [3] | outcome [4] | outcome [5] | Potency [6] | outcome [7] | Potency [8] | outcome [9]
